Data on 4 molecules can be found in PubChem BioAssay.

One assay addresses Albumin (Bos taurus) (UniProt P02769). The experiment in a line: compounds binding labelled BSA control protein – biochemical, small-molecule microarray, Alexa647 label, 635/667 nm fluorescence, artefact control for SMM control protein annotation, profiling panel (AID 1118).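 Further: score merges 667 nm emission intensity and signal-to-noise per printed compound spot.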 The settings on record: BSA-A647 binding, fluorescence 635 nm, higher = more signal.
A short description of assay [1]: probe aXIP binding to arrayed compounds – biochemical, NeuroSMM set, 635/667 nm fluorescence, primary screen (AID 1119).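 Further: probe is the protein aXip251-270 applied at 1 µg/mL to compound-printed slides; binding of probe to printed compounds measured as 667 nm fluorescence plus signal to noise.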 The settings on record: small-molecule microarray, higher = more signal, called active from +8 up or from −8 down.
The nature of assay [2]: probe aNOTCH3 binding on compound microarray – biochemical, small-molecule microarray, 635/667 nm fluorescence, primary screen (AID 1120).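 Further: probe is a biotin-tagged antibody raised against NOTCH3 rather than NOTCH3 protein; score merges spot fluorescence near 667 nm with spot signal to noise.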 The settings on record: higher = more signal.
Assay [3] can be described thus: probe aNOTCH2 binding on compound microarray – biochemical, small-molecule microarray, 635/667 nm fluorescence, primary screen (AID 1121).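 Further: score merges feature fluorescence read at 667 nm with its signal to noise.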 The conditions noted are these: higher = more signal.
In assay [4] the target is Carbonic anhydrase 2 (Homo sapiens) (UniProt P00918). The experiment in a line: compounds binding carbonic anhydrase 2 – biochemical, small-molecule microarray, Alexa647-labelled CAII, profiling panel (AID 1122). The settings on record: CAII-A647 binding fluorescence, higher = more signal.
The nature of assay [5]: COS7 lysate on small-molecule microarray, probe aHis, 635 nm (AID 1123).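 Further: z-score combines 667nm fluorescence intensity with signal-to-noise per printed compound spot.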 The settings on record: COS7 cell lysate, fluorescence, higher = more signal.
The nature of assay [6]: probe aLAP1 signal on lysate-treated microarray – cell lysate, small-molecule microarray, COS7 lysate, primary screen (AID 1124).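 Further: lysate comes from COS7 cells expressing LAP1 and is applied at 0.3 µg/mL; score merges spot fluorescence near 667 nm with signal-to-noise over triplicate slides.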 The settings on record: probe aLAP1, fluorescence, higher = more signal.
For the next assay, the system named is Sam68 (KHDRBS1). Description: compounds binding KHDRBS1 protein – biochemical, small-molecule microarray, 635 nm fluorescence, primary screen (AID 1125).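 Further: score merges 667 nm channel intensity with signal to noise over triplicate slides.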 The conditions noted are these: higher = more signal.
The test system of assay [7] is Chordin-like protein 2 (CHRDL2). Description: compounds binding chordin-like 2 – biochemical, small-molecule microarray, 635 nm fluorescence, primary screen (AID 1126).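 Further: printed compound slides probed with Chrdl2 protein at 4 µg/mL for 1 h at 4 C; score merges 667 nm emission intensity with signal to noise over three replicate slides.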 The conditions noted are these: fluorescence 635 nm, higher = more signal.
Assay [8] addresses Concanavalin-A (Canavalia ensiformis) (UniProt P02866). The experiment in a line: compounds binding concanavalin A lectin – biochemical, small-molecule microarray, Alexa647 label, 635 nm, artefact control for SMM control protein annotation, primary screen (AID 1127).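 Further: z combines 667 nm emission intensity with signal-to-noise across three replicate slides.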 The settings on record: ConA-A647 binding fluorescence, higher = more signal.
Assay [9] is described as follows: compounds binding Alexa647 anti-His antibody – biochemical, small-molecule microarray, 635 nm fluorescence, artefact control for SMM control protein annotation, primary screen (AID 1128).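 Further: score merges feature fluorescence with signal-to-noise for each printed compound spot.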 The conditions noted are these: higher = more signal.
The test system of assay [10] is Human papillomavirus type 1a E7 protein (residues 1-88). Description: HPV1a E7 small-molecule binders, primary screen, biochemical, small-molecule microarray, residues 1-88, 635 nm (AID 1129). The settings on record: small-molecule microarray binding, fluorescence 635 nm; higher = more signal.
Assay [11] concerns the target Focal adhesion kinase 1 (Homo sapiens) (UniProt Q05397). Description: PTK2 protein binding on printed compound slides – biochemical, small-molecule microarray, 635/667 nm fluorescence, BSA, DTT, primary screen (AID 1130).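 Further: composite of spot emission at 667 nm and signal to noise over triplicate slides.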 The conditions noted are these: 635 nm fluorescence, higher = more signal.
For assay [12], the system named is Fibrinogen (Alexa647-labelled). The experiment in a line: Alexa647-fibrinogen binding to printed small molecules – biochemical, small-molecule microarray, 635/667 nm fluorescence, artefact control for SMM control-protein annotation, profiling panel (AID 1131).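 Further: z-score merges 667 nm fluorescence with per-spot signal-to-noise over triplicate slides.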 The conditions noted are these: fibrinogen-A647 binding fluorescence, higher = more signal.
Assay [13] has as its target Follistatin (Homo sapiens) (UniProt P19883). Description: FST protein binding to printed compounds – biochemical, small-molecule microarray, 635/667 nm fluorescence, primary screen (AID 1132). The conditions noted are these: 635 nm fluorescence, higher = more signal.
Assay [14] addresses Fibroblast growth factor 2 (Homo sapiens) (UniProt P09038). Description: basic fibroblast growth factor binding to printed compounds – biochemical, small-molecule microarray, 635/667 nm fluorescence, primary screen (AID 1133). The settings on record: FGF2, fluorescence 635/667, higher = more signal.
The nature of assay [15]: JC-1 mitochondrial potential readout, lung cancer cells – cell-based, A549, JC-1 fluorescence, basal, 24 h, 100 nL, profiling panel (AID 1138).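 Further: A549 lung adenocarcinoma cells under basal conditions with no added stimulus; test concentration not given here.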 The conditions noted are these: higher = more signal.
In another assay the test system is Lefty1. Description: Lefty1 protein binding to printed compounds – biochemical, small-molecule microarray, 635/667 nm fluorescence, primary screen (AID 1139). The settings on record: fluorescence 635/667, higher = more signal.
The subject of assay [16] is wheat germ agglutinin (Triticum aestivum), Alexa647-labelled. Description: Alexa647-WGA lectin binding to printed small molecules – biochemical, small-molecule microarray, 635/667 nm fluorescence, artefact control for SMM control-protein annotation, profiling panel (AID 1140).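 Further: score merges 667 nm feature emission with signal to noise over triplicate slides.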 The conditions noted are these: WGA-A647 binding, 635 nm fluorescence, higher = more signal.
Assay [17] addresses Luciferin 4-monooxygenase (Photinus pyralis) (UniProt P08659). Description: inhibition of purified Photinus pyralis luciferase – biochemical, luminescence, purified enzyme, 2006 set, primary screen (AID 1141).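 Further: cell-free assay with purified firefly luciferase at 100 ng per well in PBS; test concentration not given here.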 The settings on record: purified firefly luciferase, SteadyGlo luminescence, 30 min; higher = more signal, called active from +8 up or from −8 down.

The source made the active and inactive calls.

Luciferin 4-monooxygenase (Photinus pyralis), sequence (P08659 whole entry, looked up): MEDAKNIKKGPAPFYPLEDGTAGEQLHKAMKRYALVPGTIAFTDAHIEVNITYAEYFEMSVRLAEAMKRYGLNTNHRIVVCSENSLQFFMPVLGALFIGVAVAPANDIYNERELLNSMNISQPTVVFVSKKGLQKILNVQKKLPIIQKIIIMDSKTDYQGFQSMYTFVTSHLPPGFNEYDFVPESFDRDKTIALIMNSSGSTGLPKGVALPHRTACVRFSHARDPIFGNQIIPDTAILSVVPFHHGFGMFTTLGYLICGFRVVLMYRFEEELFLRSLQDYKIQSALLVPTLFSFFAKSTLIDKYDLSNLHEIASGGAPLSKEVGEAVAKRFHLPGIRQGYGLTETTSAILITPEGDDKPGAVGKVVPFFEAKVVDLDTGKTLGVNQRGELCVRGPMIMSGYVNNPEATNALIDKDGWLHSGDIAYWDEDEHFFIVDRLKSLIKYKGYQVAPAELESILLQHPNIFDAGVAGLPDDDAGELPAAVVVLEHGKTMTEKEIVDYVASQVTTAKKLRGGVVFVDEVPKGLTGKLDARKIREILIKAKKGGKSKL
Focal adhesion kinase 1 (Homo sapiens), sequence (Q05397 whole entry, looked up): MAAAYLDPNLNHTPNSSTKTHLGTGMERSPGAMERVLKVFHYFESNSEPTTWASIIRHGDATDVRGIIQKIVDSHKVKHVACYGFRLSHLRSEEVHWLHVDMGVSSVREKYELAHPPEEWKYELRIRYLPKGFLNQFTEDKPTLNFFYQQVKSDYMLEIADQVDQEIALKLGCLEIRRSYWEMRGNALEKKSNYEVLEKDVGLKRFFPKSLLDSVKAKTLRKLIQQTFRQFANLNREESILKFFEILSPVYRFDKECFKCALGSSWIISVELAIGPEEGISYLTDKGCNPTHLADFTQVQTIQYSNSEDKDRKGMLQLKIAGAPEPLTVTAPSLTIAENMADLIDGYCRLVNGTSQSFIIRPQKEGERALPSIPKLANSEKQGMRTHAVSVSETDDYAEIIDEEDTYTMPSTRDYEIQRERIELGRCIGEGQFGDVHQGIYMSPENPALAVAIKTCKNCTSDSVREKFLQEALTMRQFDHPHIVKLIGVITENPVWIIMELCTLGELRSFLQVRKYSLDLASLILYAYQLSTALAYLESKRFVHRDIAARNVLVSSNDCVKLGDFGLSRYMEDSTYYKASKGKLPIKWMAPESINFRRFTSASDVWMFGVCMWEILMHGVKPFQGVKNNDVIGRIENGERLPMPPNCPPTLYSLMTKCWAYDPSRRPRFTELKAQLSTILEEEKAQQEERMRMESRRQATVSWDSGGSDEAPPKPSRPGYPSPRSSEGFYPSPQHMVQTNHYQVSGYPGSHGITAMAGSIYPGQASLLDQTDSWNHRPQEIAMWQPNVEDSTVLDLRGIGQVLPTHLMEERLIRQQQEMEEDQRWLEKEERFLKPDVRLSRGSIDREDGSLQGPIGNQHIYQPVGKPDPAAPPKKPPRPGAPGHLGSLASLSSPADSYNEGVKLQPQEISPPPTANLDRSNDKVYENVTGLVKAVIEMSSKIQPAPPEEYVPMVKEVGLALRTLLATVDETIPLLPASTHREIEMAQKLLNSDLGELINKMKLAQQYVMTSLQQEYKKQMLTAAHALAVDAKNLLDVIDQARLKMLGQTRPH
Follistatin (Homo sapiens), sequence (P19883 whole entry, looked up): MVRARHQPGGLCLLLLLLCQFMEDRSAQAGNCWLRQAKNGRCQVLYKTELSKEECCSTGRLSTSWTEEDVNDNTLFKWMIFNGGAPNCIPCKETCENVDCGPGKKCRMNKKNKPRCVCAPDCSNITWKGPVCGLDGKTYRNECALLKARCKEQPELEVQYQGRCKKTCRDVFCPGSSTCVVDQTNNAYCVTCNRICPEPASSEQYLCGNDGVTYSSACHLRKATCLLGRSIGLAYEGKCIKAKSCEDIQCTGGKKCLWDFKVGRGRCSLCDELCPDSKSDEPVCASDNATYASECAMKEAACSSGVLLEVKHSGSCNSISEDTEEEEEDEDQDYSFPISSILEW
Fibroblast growth factor 2 (Homo sapiens), sequence (P09038 whole entry, looked up): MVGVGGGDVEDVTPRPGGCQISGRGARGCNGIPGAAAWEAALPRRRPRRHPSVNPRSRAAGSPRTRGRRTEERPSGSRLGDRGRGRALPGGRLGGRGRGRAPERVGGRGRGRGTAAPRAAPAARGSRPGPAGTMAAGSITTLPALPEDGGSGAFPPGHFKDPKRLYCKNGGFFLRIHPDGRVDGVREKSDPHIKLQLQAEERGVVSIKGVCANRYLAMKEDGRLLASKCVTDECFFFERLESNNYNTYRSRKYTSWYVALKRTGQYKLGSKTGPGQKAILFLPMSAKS
Concanavalin-A (Canavalia ensiformis), sequence (P02866 whole entry, looked up): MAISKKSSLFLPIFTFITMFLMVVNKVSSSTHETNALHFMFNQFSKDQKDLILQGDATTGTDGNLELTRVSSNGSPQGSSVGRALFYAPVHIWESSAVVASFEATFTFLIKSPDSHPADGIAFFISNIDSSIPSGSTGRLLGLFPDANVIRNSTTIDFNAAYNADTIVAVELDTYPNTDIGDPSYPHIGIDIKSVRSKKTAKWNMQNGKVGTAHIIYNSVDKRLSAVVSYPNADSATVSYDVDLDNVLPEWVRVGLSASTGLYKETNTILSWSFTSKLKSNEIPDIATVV
Albumin (Bos taurus), sequence (P02769 whole entry, looked up): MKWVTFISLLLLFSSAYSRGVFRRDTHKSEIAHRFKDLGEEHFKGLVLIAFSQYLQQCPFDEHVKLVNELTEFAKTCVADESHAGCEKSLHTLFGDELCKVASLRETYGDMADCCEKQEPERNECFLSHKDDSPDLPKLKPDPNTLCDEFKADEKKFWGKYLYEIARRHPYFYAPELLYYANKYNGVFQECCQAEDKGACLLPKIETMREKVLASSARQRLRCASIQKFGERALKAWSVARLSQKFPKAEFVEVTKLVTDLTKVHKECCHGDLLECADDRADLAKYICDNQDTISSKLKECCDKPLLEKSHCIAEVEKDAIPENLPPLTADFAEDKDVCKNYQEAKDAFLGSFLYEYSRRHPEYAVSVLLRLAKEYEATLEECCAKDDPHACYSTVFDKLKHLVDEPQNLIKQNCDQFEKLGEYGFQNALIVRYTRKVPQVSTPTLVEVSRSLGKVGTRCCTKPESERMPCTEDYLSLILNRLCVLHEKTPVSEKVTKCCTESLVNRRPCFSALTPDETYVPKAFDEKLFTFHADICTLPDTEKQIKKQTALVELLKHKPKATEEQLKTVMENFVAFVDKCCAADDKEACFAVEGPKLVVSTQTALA

With `CO[C@H]1O[C@H](CO)[C@@H](OC(=O)Nc2ccc3c(c2)OCO3)[C@H](OC(=O)Nc2ccccc2)[C@@H]1OC(=O)Nc1ccccc1`, the composite z-score in the assay with Albumin (Bos taurus) is 0.792; in [2], -0.004; in assay [3] it was -0.0952; in assay [4] it was 0.743; in assay [5] it was 3; in assay [6], 0.982. The composite z-score was 1.29 with Sam68 (KHDRBS1); -0.0509 in assay [7]; 1.09 in assay [8]; 1.79 in assay [9]; 1.22 in [10]; 1.02 in [11]. For the same molecule, the composite z-score is 0.968 in [12]; 1.41 in assay [13]; 1.83 in assay [14]; 0.823 in the assay with Lefty1; 0.497 in [16]. In addition, in assay [1], the composite Z-score was 0.0474 (inactive). Moreover, the results for the z-score in [15] and in assay [17] were 0.187 and -0.899 (inactive), respectively.

As for `C=CCC(OC(C)=O)[C@@H]1[C@@H](N(Cc2cccc3ccccc23)C(=O)c2ccc(C)cc2)c2cc(OCCCO)ccc2N1C(=O)c1ccc(-c2ccccc2)cc1` (stereo not given in full), the composite z-score with Albumin (Bos taurus) was -0.0575; in assay [2], 0.102; in assay [3] it was -0.0398; in assay [4], 0.507; in assay [5] it was 0.143; in [6] it was -0.105. Moreover, the composite z-score is -0.087 with Sam68 (KHDRBS1); 0.114 in assay [7]; -0.227 in assay [8]; -0.215 in assay [9]; -0.0588 in assay [10]; -0.0095 in assay [11]. For the same molecule, the composite z-score in assay [12] is -0.5; in [13], 0.679; in [14], 0.26; with Lefty1, -0.0451; in [16] it was -0.285. Also, the composite Z-score in assay [1] is -0.0961 (inactive). Also, the z-score in [15] was 2.6; in [17], -1.18 (inactive).

Turning to `COc1cc(Cc2cc3c(c(CCc4ccccc4)n2)[Si](C(C)C)(C(C)C)OC3)cc(OC)c1OC`, the composite z-score with Albumin (Bos taurus) is -0.237; in [2], -0.0697; in assay [3], -0.165; in assay [4] it was 0.0001; in assay [5], -0.177; in [6], -0.0868. In addition, the composite z-score is -0.0118 in the assay with Sam68 (KHDRBS1); 0.182 in [7]; 0.255 in assay [8]; 0.151 in assay [9]; -0.162 in assay [10]; 0.0612 in assay [11]. Also, the composite z-score in [12] is -0.386; in assay [13], 0.694; in assay [14], 0.263; in the assay with Lefty1, 0.48; in assay [16] it was -0.14. In assay [1], the composite Z-score is -0.334 (inactive). Moreover, the z-score in assay [15] was 1.51; in assay [17] it was 0.874 (inactive).

In the case of `C=C(CCCC)C(=O)CC[C@@H](OC(=O)c1cccnc1)c1cccc(OCCO)c1`, the composite z-score with Albumin (Bos taurus) is -1.06; in assay [2], 0.0351; in assay [3], -0.148; in assay [4], 0.15; in assay [5], 0.0383; in assay [6], 0.0475. The composite z-score is 0.789 with Sam68 (KHDRBS1); 0.207 in assay [7]; -0.158 in assay [8]; 0.419 in [9]; -0.411 in [10]; 0.533 in assay [11]. For the same molecule, the composite z-score in [12] came out at 0.314; in assay [13] it was 0.674; in assay [14] it was 1.14; in the assay on Lefty1 it was 0.779; in assay [16] it was 0.59. Further, in [1], the composite Z-score is -0.123 (inactive). In addition, the z-score in [15] is 3.35; in assay [17], -3.06 (inactive).
